In this assay the target is pT7_6His-AlfaTag-HOXD13 (human, UniProt P35453 263-343). Put plainly: PADIT-seq. Conditions: dsDNA, one strand shown.
Sequence of pT7_6His-AlfaTag-HOXD13 (P35453 263-343): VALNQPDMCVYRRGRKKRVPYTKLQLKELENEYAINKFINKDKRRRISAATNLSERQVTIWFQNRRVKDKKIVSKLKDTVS
For the sequence “CTCGAGGATATCAAGATCTGGCCTCGGCAAGATAAAAGGAACCTCTAGCTAGCCGACTCACTATAGGGATAATCGCCCTGAGCAAAGACC”, the binding signal came out at 0.282 ± 0.0917 log2FC.
Regarding “CTCGAGGATATCAAGATCTGGCCTCGGCGGCCTAAAAGGAACCTCTAGCTAGCCGACTCACTATAGGGATAATCGCCCTGAGCAAAGACC”, the binding signal is -0.691 ± 0.105 log2FC.
Sequence “CTCGAGGATATCAAGATCTGGCCTCGGCCTTTTAGCGGGAACCTCTAGCTAGCCGACTCACTATAGGGATAATCGCCCTGAGCAAAGACC” returned a binding signal of 0.142 ± 0.0994 log2FC.
Sequence “CTCGAGGATATCAAGATCTGGCCTCGGCAAAGTAAAAGGAACCTCTAGCTAGCCGACTCACTATAGGGATAATCGCCCTGAGCAAAGACC” returned a binding signal of 0.197 ± 0.0829 log2FC.
For “CTCGAGGATATCAAGATCTGGCCTCGGCGGACCACGCGGAACCTCTAGCTAGCCGACTCACTATAGGGATAATCGCCCTGAGCAAAGACC”, the binding signal was -0.846 ± 0.11 log2FC.
For “CTCGAGGATATCAAGATCTGGCCTCGGCCAGCTAAAAGGAACCTCTAGCTAGCCGACTCACTATAGGGATAATCGCCCTGAGCAAAGACC”, the binding signal was -0.419 ± 0.146 log2FC.
For “CTCGAGGATATCAAGATCTGGCCTCGGCGGTTTAAAAGGAACCTCTAGCTAGCCGACTCACTATAGGGATAATCGCCCTGAGCAAAGACC”, the binding signal stood at 1.97 ± 0.078 log2FC.
Then “CTCGAGGATATCAAGATCTGGCCTCGGCATTTTATGCGGAACCTCTAGCTAGCCGACTCACTATAGGGATAATCGCCCTGAGCAAAGACC”, with 2.23 ± 0.0779 log2FC.
Then “CTCGAGGATATCAAGATCTGGCCTCGGCTGAATAAAAGGAACCTCTAGCTAGCCGACTCACTATAGGGATAATCGCCCTGAGCAAAGACC”, with 0.859 ± 0.0895 log2FC.
The sequence “CTCGAGGATATCAAGATCTGGCCTCGGCGTAGTAAAAGGAACCTCTAGCTAGCCGACTCACTATAGGGATAATCGCCCTGAGCAAAGACC” came in with a binding signal of 2.18 ± 0.0733 log2FC.
As to “CTCGAGGATATCAAGATCTGGCCTCGGCATTTTAGTTGGAACCTCTAGCTAGCCGACTCACTATAGGGATAATCGCCCTGAGCAAAGACC”, the binding signal stood at 0.276 ± 0.112 log2FC.
Take “CTCGAGGATATCAAGATCTGGCCTCGGCGCGTGGCCAGGAACCTCTAGCTAGCCGACTCACTATAGGGATAATCGCCCTGAGCAAAGACC”: the binding signal was -1.04 ± 0.128 log2FC.
Sequence “CTCGAGGATATCAAGATCTGGCCTCGGCTCGATAAAAGGAACCTCTAGCTAGCCGACTCACTATAGGGATAATCGCCCTGAGCAAAGACC” yielded a binding signal of 1.03 ± 0.106 log2FC.
“CTCGAGGATATCAAGATCTGGCCTCGGCGCCCTAAAAGGAACCTCTAGCTAGCCGACTCACTATAGGGATAATCGCCCTGAGCAAAGACC” returned a binding signal of 0.248 ± 0.0833 log2FC.
Sequence “CTCGAGGATATCAAGATCTGGCCTCGGCATAATAAAAGGAACCTCTAGCTAGCCGACTCACTATAGGGATAATCGCCCTGAGCAAAGACC” yielded a binding signal of 2.68 ± 0.0776 log2FC.
Turning to “CTCGAGGATATCAAGATCTGGCCTCGGCATAGTAAAAGGAACCTCTAGCTAGCCGACTCACTATAGGGATAATCGCCCTGAGCAAAGACC”, the binding signal amounted to 1.98 ± 0.0822 log2FC.
Then “CTCGAGGATATCAAGATCTGGCCTCGGCTTTTTACCGGGAACCTCTAGCTAGCCGACTCACTATAGGGATAATCGCCCTGAGCAAAGACC”, with 0.978 ± 0.0873 log2FC; and “CTCGAGGATATCAAGATCTGGCCTCGGCCGCCCATTTGGAACCTCTAGCTAGCCGACTCACTATAGGGATAATCGCCCTGAGCAAAGACC”, with -0.832 ± 0.113 log2FC; and “CTCGAGGATATCAAGATCTGGCCTCGGCCGCTCGCGCGGAACCTCTAGCTAGCCGACTCACTATAGGGATAATCGCCCTGAGCAAAGACC”, with -1.03 ± 0.134 log2FC.
“CTCGAGGATATCAAGATCTGGCCTCGGCTCCTTAAAAGGAACCTCTAGCTAGCCGACTCACTATAGGGATAATCGCCCTGAGCAAAGACC” registered a binding signal of 1.08 ± 0.104 log2FC.
For “CTCGAGGATATCAAGATCTGGCCTCGGCAGACTAAAAGGAACCTCTAGCTAGCCGACTCACTATAGGGATAATCGCCCTGAGCAAAGACC”, the binding signal was -0.679 ± 0.104 log2FC.
“CTCGAGGATATCAAGATCTGGCCTCGGCCAACTAAAAGGAACCTCTAGCTAGCCGACTCACTATAGGGATAATCGCCCTGAGCAAAGACC” returned a binding signal of 0.0444 ± 0.126 log2FC.
“CTCGAGGATATCAAGATCTGGCCTCGGCATTTTAGCTGGAACCTCTAGCTAGCCGACTCACTATAGGGATAATCGCCCTGAGCAAAGACC”: the binding signal was -0.225 ± 0.108 log2FC.
Sequence “CTCGAGGATATCAAGATCTGGCCTCGGCCTTTTAATCGGAACCTCTAGCTAGCCGACTCACTATAGGGATAATCGCCCTGAGCAAAGACC” showed a binding signal of 1.35 ± 0.0812 log2FC.
Regarding “CTCGAGGATATCAAGATCTGGCCTCGGCATTTTACATGGAACCTCTAGCTAGCCGACTCACTATAGGGATAATCGCCCTGAGCAAAGACC”, the binding signal is 2.14 ± 0.0807 log2FC.
For “CTCGAGGATATCAAGATCTGGCCTCGGCCTTTTAACCGGAACCTCTAGCTAGCCGACTCACTATAGGGATAATCGCCCTGAGCAAAGACC”, the binding signal worked out at 1.24 ± 0.0724 log2FC.

The values are drawn from article doi:10.1101/2024.03.05.583629.
